According to PubChem BioAssay:
“And” between values parts separate entries of the source, which are not always exact repeats. Equal values may be shown once. The source made the active and inactive calls.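 Rule for the calls, unless noted: active = thallium flux through the channel raised or lowered by more than 3 SD from vehicle-only wells, actives on both sides; inactive = the rest.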

Experiments:
[1] = blockers of polyQ-driven CASP3 activation – cell-based (AID 1583); conditions: polyglutamine-induced caspase-3 activation, cell assay; stronger effect = higher value;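 tested at 10 µM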
[2] = yeast 75Q aggregation reduction – 75Q-TubU reporter (AID 1593); conditions: Yeast 75Q polyglutamine aggregation reporter
[3] = blockers of cytochrome c efflux from mitochondria – biochemical, purified mitochondria (AID 1603); conditions: stronger effect = lower value;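 note: mouse liver mitochondria challenged with calcium chloride; signal normalized to the plate average as 100%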
[4] = polyglutamine aggregate formation blockers (AID 1604); conditions: polyglutamine-induced protein aggregation inhibition assay; stronger effect = higher value; tested at 2.5 µM
[5] = glutamate transport activators, MN-1 cells, MN-1 cell line (AID 1612); conditions: MN-1 motor neuron cells, stronger effect = higher value;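 note: tested at 1 µM final; 0% = mean of DMSO vehicle wells on each plate; positive means more glutamate uptake than control and negative means less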
[6] = signal quenchers or enhancers, Cy5 substrate/SSB – biochemical, NIH Clinical Collection, E. coli SSB, artefact control for HCV NS3 helicase inhibitor project (AID 743268; call rule not given here); conditions: Cy5-oligo bound E. coli SSB, fluorescence interference
[7] = tested on: Hepatitis C virus NS3 helicase; test: blockers of NS3h binding to DNA – biochemical, fluorescence polarization, NIH Clinical Collection, primary screen (AID 743270; call rule not given here); conditions: NS3 helicase binding to Cy5-dT15 DNA, stronger effect = higher value, concentration not given here
[8] = biological target: Single-stranded DNA-binding protein (Escherichia coli (strain K12)) (UniProt P0AGE0); test: SSB-ssDNA binding inhibitors – biochemical, fluorescence polarization, NIH Clinical Collection, counter-screen for HCV NS3 helicase inhibitor project (AID 743271; in the data active = inhibition above about 28%); conditions: E. coli SSB-DNA binding, stronger effect = higher value, concentration not given here
[9] = compounds distorting NS3 helicase fluorescence signal – biochemical, NIH Clinical Collection, artefact control for HCV NS3 helicase inhibitor project (AID 743272; call rule not given here;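 note: HCV NS3 helicase with a Cy5 labelled single stranded DNA probe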); conditions: fluorescence interference counterscreen, HCV NS3 helicase assay; stronger effect = lower value
[10] = galactose survival enhancers in mitochondrial complex I cybrids – cell-based, galactose medium, ATP luminescence, primary screen (AID 1645843;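 active = z-score of at least 1.8 in each of two replicates, scored against plate mean and spread of sample wells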;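 note: positive z means more ATP and so rescue of galactose-driven cybrid death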); conditions: complex I mutant cybrid cells, 72 h, stronger effect = higher value
[11] = tested on: F380Y/beta4; test: BK channel mutant inhibitors and activators – cell-based, U2OS BacMam, thallium flux, beta subunits, selectivity assay, profiling panel (AID 1259406); conditions: U2OS BacMam BK variants, at 30 µM;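 note: initial slope of Thallos dye fluorescence rise after thallium is added; log ratio against the mean of 0.3% DMSO vehicle wells on the same plate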
[12] = biological target: Calcium-activated potassium channel subunit alpha-1 (Homo sapiens) + Leucine-rich repeat-containing protein 26 (Homo sapiens) (UniProt Q12791+Q2I0M4); test: as above; conditions: U2OS BacMam BK variants, F380Y/Slo1WT/gamma1, at 30 µM
Calcium-activated potassium channel subunit alpha-1 (Homo sapiens) + Leucine-rich repeat-containing protein 26 (Homo sapiens), sequence (Q2I0M4 whole entry, looked up, one chain of several): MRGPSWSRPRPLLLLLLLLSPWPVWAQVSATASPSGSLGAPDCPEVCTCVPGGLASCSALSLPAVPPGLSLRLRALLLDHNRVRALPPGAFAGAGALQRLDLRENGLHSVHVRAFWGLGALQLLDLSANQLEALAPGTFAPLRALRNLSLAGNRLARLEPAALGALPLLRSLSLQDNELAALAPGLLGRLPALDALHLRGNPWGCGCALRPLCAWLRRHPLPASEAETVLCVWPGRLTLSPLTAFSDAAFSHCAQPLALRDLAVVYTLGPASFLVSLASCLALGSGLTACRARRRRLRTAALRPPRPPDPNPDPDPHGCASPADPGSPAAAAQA

[13] = tested on: R275C; test: as above; conditions: U2OS BacMam BK variants, at 30 µM
[14] = tested on: R275C/beta1; test: as above; conditions: U2OS BacMam BK variants, at 30 µM
[15] = tested on: R275C/beta2Delta; test: as above; conditions: U2OS BacMam BK variants, at 30 µM
[16] = tested on: R275C/beta4; test: as above; conditions: U2OS BacMam BK variants, at 30 µM
[17] = tested on: R275C/Slo1WT/beta2; test: as above; conditions: U2OS BacMam BK variants, at 30 µM
[18] = growth inhibition, single agent or in combination, cell-based, chromothripsis tumors, cisplatin or BGB combos (AID 1671449; in the data active = inhibition above about 80%;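 note: cells exposed for 96 hours; 0% = vehicle DMSO and 100% = killing by high DMSO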); conditions: LFS_MB_P medulloblastoma cells
[19] = growth inhibition, single agent and combos, cell-based, chromothripsis tumors, cisplatin or BGB combos (AID 1671450; in the data active = inhibition above about 80%;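 note: cells exposed to compound for four days; 0% = vehicle DMSO and 100% = cell killing by high DMSO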); conditions: HDN33 neuroblastoma cells, stronger effect = higher value
[20] = growth inhibition, single agents and combos, HTB85, cell-based, BGB or cisplatin IC20 combos, synergistic combos for chromothripsis tumors (AID 1671453; in the data active = inhibition above about 80%;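 note: cells exposed for 96 hours before readout; 0% = vehicle DMSO and 100% = high DMSO killing control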); conditions: HTB85 osteosarcoma cells, drug combinations, stronger effect = higher value

NNC(=O)c1ccncc1
inhibition [1]: -15%
score [2]: 1.32
cytochrome c release ratio [3]: 1.2
inhibition of aggregation [4]: 30.1%
glutamate uptake change [5]: -15.1%
fluorescence ratio [6]: 1.01 (inactive)
inhibition [7]: -2.27% (inactive)
inhibition [8]: 3.34% (inactive)
fluorescence ratio [9]: 0.93 (inactive)
z-score [10]: 0.55 (inactive) and 0.315 (inactive)
log fold change Tl+ flux [11]: 0.0513 (inactive)
log fold change Tl+ flux [12]: 0.0222 (inactive)
log fold change Tl+ flux [13]: 0.00765 (inactive)
log fold change Tl+ flux [14]: -0.00353 (inactive)
log fold change Tl+ flux [15]: 0.0339 (inactive)
log fold change Tl+ flux [16]: 0.0039 (inactive)
log fold change Tl+ flux [17]: -0.0323 (inactive)

CCOC(=O)C1=C(C)NC(C)=C(C(=O)OC)C1c1cccc([N+](=O)[O-])c1 (stereo not drawn)
fluorescence ratio [6]: 1 (inactive)
inhibition [7]: 4.36% (inactive)
inhibition [8]: 8.37% (inactive)
fluorescence ratio [9]: 1.03 (inactive)
log fold change Tl+ flux [11]: -0.0639 (inactive)
log fold change Tl+ flux [12]: 0.00177 (inactive)
log fold change Tl+ flux [13]: 0.0204 (inactive)
log fold change Tl+ flux [14]: 0.00401 (inactive)
log fold change Tl+ flux [15]: -0.0485 (inactive)
log fold change Tl+ flux [16]: -0.023 (inactive)
log fold change Tl+ flux [17]: 0.016 (inactive)

NCCc1ccc(O)c(O)c1
inhibition [1]: 12.5%
score [2]: 1.44
cytochrome c release ratio [3]: 0.92
inhibition of aggregation [4]: 81.4%
glutamate uptake change [5]: 17.9%
fluorescence ratio [6]: 0.93 (inactive)
inhibition [7]: -5.91% (inactive)
inhibition [8]: -2% (inactive)
fluorescence ratio [9]: 0.96 (inactive)
z-score [10]: -1.03 (inactive) and -1.31 (inactive)
log fold change Tl+ flux [11]: 0.00195 (inactive)
log fold change Tl+ flux [12]: -0.0022 (inactive)
log fold change Tl+ flux [13]: 0.00996 (inactive)
log fold change Tl+ flux [14]: -0.0871 (inactive)
log fold change Tl+ flux [15]: 0.0238 (inactive)
log fold change Tl+ flux [16]: 0.0461 (inactive)
log fold change Tl+ flux [17]: 0.00323 (inactive)

Oc1c(Cl)cc(Cl)c2cccnc12
inhibition [1]: 31.4%
score [2]: -0.52
cytochrome c release ratio [3]: 0.8
inhibition of aggregation [4]: -25.9%
glutamate uptake change [5]: -23%
fluorescence ratio [6]: 1.02 (inactive)
inhibition [7]: 2.27% (inactive)
inhibition [8]: -0.48% (inactive)
fluorescence ratio [9]: 0.95 (inactive)
z-score [10]: -1.51 (inactive)
log fold change Tl+ flux [11]: 0.326 (active)
log fold change Tl+ flux [12]: 0.231 (active)
log fold change Tl+ flux [13]: 0.0996 (active)
log fold change Tl+ flux [14]: 0.249 (active)
log fold change Tl+ flux [15]: 0.0748 (inactive)
log fold change Tl+ flux [16]: 0.422 (active)
log fold change Tl+ flux [17]: 0.19 (active)

OC(Cn1cncn1)(Cn1cncn1)c1ccc(F)cc1F
inhibition [1]: -12.6%
score [2]: 0.67
cytochrome c release ratio [3]: 0.79
inhibition of aggregation [4]: 0%
glutamate uptake change [5]: -9.51%
fluorescence ratio [6]: 1.05 (inactive)
inhibition [7]: -3.18% (inactive)
inhibition [8]: -4.29% (inactive)
fluorescence ratio [9]: 1.02 (inactive)
z-score [10]: 1.3 (inactive) and 0.555 (inactive)
log fold change Tl+ flux [11]: 0.0309 (inactive)
log fold change Tl+ flux [12]: -0.0185 (inactive)
log fold change Tl+ flux [13]: 0.0468 (inactive)
log fold change Tl+ flux [14]: 0.023 (inactive)
log fold change Tl+ flux [15]: 0.0182 (inactive)
log fold change Tl+ flux [16]: 0.0436 (inactive)
log fold change Tl+ flux [17]: 0.0134 (inactive)

CC12CC3CC(C)(C1)CC(N)(C3)C2
inhibition [1]: 12.5%
score [2]: 1.59
cytochrome c release ratio [3]: 1.07
inhibition of aggregation [4]: 35%
glutamate uptake change [5]: 2.56%
fluorescence ratio [6]: 1.02 (inactive)
inhibition [7]: -1.36% (inactive)
inhibition [8]: -0.48% (inactive)
fluorescence ratio [9]: 1.02 (inactive)
z-score [10]: -0.41 (inactive) and 0.5 (inactive) and -0.635 (inactive)
log fold change Tl+ flux [11]: 0.00566 (inactive)
log fold change Tl+ flux [12]: -0.0203 (inactive)
log fold change Tl+ flux [13]: 0.00266 (inactive)
log fold change Tl+ flux [14]: -0.0595 (inactive)
log fold change Tl+ flux [15]: 0.0488 (inactive)
log fold change Tl+ flux [16]: 0.0101 (inactive)
log fold change Tl+ flux [17]: -0.103 (inactive)

CC1COc2c(N3CCN(C)CC3)c(F)cc3c(=O)c(C(=O)O)cn1c23 (stereo not drawn)
inhibition [1]: 10.8%
score [2]: 1.04
cytochrome c release ratio [3]: 1.57
inhibition of aggregation [4]: 67.8%
glutamate uptake change [5]: -4.74%
fluorescence ratio [6]: 0.99 (inactive)
inhibition [7]: -2.27% (inactive)
inhibition [8]: 2.57% (inactive)
fluorescence ratio [9]: 0.87 (inactive)
inhibition ([18]; at 0.5 µM, stronger effect = higher value): -15.2% (inactive) and -4.35% (inactive) and -7.1% (inactive)
inhibition ([18]; measured here: combination with BGB IC20, at 0.005 µM): -17.1% and -18.6% and 40.6%
inhibition ([18]; measured here: combination with BGB IC40, at 0.005 µM): -34.5% and 8.51% and 11.7%
inhibition ([18]; measured here: combination with BGB IC40, at 0.05 µM): -33.9% and 2.31% and 36%
inhibition ([18]; measured here: combination with cisplatin, at 0.5 µM, stronger effect = higher value): -16.9% and 6.16% and -20.4%
inhibition ([18]; measured here: combination with cisplatin, at 5 µM, stronger effect = higher value): -20.4% and -8.17% and -11.9%
inhibition ([19]; BGB combo, at 5 µM): -21.1% and 5.47% and 15%
inhibition ([19]; at 0.5 µM): -45.4% (inactive) and 10.2% (inactive) and 8.6% (inactive)
inhibition ([19]; cisplatin combo, at 5 µM): -32.1% and -5.63% and 10.7%
inhibition ([19]; measured here: with BGB IC20 combination, at 0.5 µM): -54.6% and 19.4% and 13%
inhibition ([19]; measured here: with cisplatin IC20 combination, at 0.5 µM): -40.5% and 0.068% and 0.136%
inhibition ([19]; single agent, at 5 µM): -44.6% and 1.17% and 11.7%
inhibition ([20]; at 0.5 µM): -45.9% (inactive) and 3.58% (inactive) and -0.61% (inactive)
inhibition ([20]; measured here: with BGB IC20, at 0.5 µM): -68.8% and -8.08% and -9.45%
inhibition ([20]; measured here: with BGB IC20, at 5 µM): -49.9% and 8% and -6.03%
inhibition ([20]; measured here: with cisplatin IC20, at 0.5 µM): -39.2% and 5.61% and -11.8%
inhibition ([20]; measured here: with cisplatin IC20, at 5 µM): -30.4% and 7.76% and -5.54%
inhibition ([20]; single agent, at 5 µM): -34.4% and -4.7% and 18.3%
log fold change Tl+ flux [11]: 0.0067 (inactive)
log fold change Tl+ flux [12]: 0.00974 (inactive)
log fold change Tl+ flux [13]: 0.0249 (inactive)
log fold change Tl+ flux [14]: -0.02 (inactive)
log fold change Tl+ flux [15]: -0.03 (inactive)
log fold change Tl+ flux [16]: 0.0112 (inactive)
log fold change Tl+ flux [17]: 0.0308 (inactive)

CCCc1cc(=O)[nH]c(=S)[nH]1
inhibition [1]: -28.5%
score [2]: 1.06
cytochrome c release ratio [3]: 1.02
inhibition of aggregation [4]: 48%
glutamate uptake change [5]: 4.57%
fluorescence ratio [6]: 1.04 (inactive)
inhibition [7]: -1.36% (inactive)
inhibition [8]: 0.29% (inactive)
fluorescence ratio [9]: 0.97 (inactive)
z-score [10]: 0.835 (inactive)
log fold change Tl+ flux [11]: 0.0238 (inactive)
log fold change Tl+ flux [12]: 0.00637 (inactive)
log fold change Tl+ flux [13]: -0.0214 (inactive)
log fold change Tl+ flux [14]: -0.00439 (inactive)
log fold change Tl+ flux [15]: -0.0158 (inactive)
log fold change Tl+ flux [16]: -0.0141 (inactive)
log fold change Tl+ flux [17]: 0.0488 (inactive)

COCCOC(=O)C1=C(C)NC(C)=C(C(=O)OC(C)C)C1c1cccc([N+](=O)[O-])c1 (stereo not drawn)
fluorescence ratio [6]: 0.87 (inactive)
inhibition [7]: 6.77% (inactive)
inhibition [8]: 15.3% (inactive)
fluorescence ratio [9]: 0.92 (inactive)
log fold change Tl+ flux [11]: -0.126 (active)
log fold change Tl+ flux [12]: 0.0377 (inactive)
log fold change Tl+ flux [13]: -0.000869 (inactive)
log fold change Tl+ flux [14]: -0.0169 (inactive)
log fold change Tl+ flux [15]: -0.0566 (inactive)
log fold change Tl+ flux [16]: -0.0265 (inactive)
log fold change Tl+ flux [17]: -0.0323 (inactive)
